PubChem BioAssay (Tox21)
Where “and” joins values, the source holds several entries; their conditions need not be identical. Equal values may be shown once. A number with no mark means an inactive call. Records with an inconclusive call do not appear. Entries that show only a call come without a potency. Calls of active or inactive are those of the source. Unless noted, calls come from the whole dose curve; as a rule, active = well fitted curve in the direction sought with a large enough effect in the repeat runs; inconclusive = weak or mixed curves; inactive = no such curve, though single readings can be large; an effect the other way counts as inactive or inconclusive.

Tests used:
[1] = qHTS assay to identify small molecule antagonists of the glucocorticoid receptor (GR) signaling pathway - cell viability counter screen (AID 720693); note: nearly all actives have a fitted effect of over 55% in size
[2] = qHTS assay for identifying genotoxic compounds that show differential cytotoxicity against isogenic chicken DT40 cell lines with known DNA damage response pathways - wild type cell line (AID 743012); note: nearly all actives have a fitted effect of over 60% in size; note: potency is the fitted concentration of half-maximal effect
In short: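 Cytotoxicity in repair-proficient parental chicken DT40 cells serves as the comparator for Rad54/Ku70- and Rev3-deficient lines. Cells were exposed to compounds for 40 h at 37 C/5% CO2, and ATP-based luminescence (CellTiter-Glo) measured viability.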

[3] = qHTS assay for identifying genotoxic compounds that show differential cytotoxicity against isogenic chicken DT40 cell lines with known DNA damage response pathways - Rev3 mutant cell line (AID 743014); note: nearly all actives have a fitted effect of over 55% in size; note: potency is the fitted concentration of half-maximal effect
[4] = qHTS assay for identifying genotoxic compounds that show differential cytotoxicity against isogenic chicken DT40 cell lines with known DNA damage response pathways - Rad54/Ku70 mutant cell line (AID 743015); note: nearly all actives have a fitted effect of over 60% in size; note: potency is the fitted concentration of half-maximal effect
[5] = qHTS assay to identify small molecule antagonists of the androgen receptor (AR) signaling pathway - cell viability counter screen (AID 743033; note: nearly all actives have a fitted effect of over 45% in size)
[6] = target: Androgen receptor (Homo sapiens) (UniProt P10275); test: qHTS assay to identify small molecule antagonists of the androgen receptor (AR) signaling pathway (AID 743035; active = well fitted inhibition curve with a large enough effect in the signal ratio in the repeat runs, not every such curve was filed as active; the % refers to the signal ratio)
Sequence of Androgen receptor (Homo sapiens) (P10275 whole entry, looked up): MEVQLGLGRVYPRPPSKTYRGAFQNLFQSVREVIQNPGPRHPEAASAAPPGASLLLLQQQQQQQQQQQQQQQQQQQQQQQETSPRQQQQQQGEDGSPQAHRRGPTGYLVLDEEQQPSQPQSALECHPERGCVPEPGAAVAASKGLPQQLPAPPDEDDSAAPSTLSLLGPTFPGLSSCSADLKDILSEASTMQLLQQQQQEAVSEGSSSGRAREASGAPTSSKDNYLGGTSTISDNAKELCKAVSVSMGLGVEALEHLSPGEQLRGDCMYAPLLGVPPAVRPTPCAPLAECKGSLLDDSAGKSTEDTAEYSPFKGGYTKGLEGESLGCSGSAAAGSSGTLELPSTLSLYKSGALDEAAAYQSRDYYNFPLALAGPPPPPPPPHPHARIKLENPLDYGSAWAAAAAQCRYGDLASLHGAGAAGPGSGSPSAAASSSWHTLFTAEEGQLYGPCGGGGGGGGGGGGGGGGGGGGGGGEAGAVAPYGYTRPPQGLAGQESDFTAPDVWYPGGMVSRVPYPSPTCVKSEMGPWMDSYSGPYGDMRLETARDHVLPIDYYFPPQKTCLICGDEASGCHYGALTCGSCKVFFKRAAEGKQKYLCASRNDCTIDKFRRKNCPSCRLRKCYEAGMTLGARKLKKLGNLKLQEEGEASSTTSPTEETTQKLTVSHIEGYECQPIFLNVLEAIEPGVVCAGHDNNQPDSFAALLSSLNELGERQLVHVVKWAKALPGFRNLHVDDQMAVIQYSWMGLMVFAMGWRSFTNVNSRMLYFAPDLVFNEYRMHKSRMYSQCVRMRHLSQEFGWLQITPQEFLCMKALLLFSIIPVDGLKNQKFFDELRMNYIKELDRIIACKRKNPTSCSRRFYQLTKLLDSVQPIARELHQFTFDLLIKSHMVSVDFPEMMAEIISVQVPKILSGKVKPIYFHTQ
In short: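 Steps: seed AR-UAS-bla GripTite HEK293 cells, incubate 4 h at 37C; pin in test compound, then add agonist R1881; incubate 16 h at 37C; add LiveBLAzer B/G FRET substrate, 2 h at room temperature; read fluorescence.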

[7] = target: Androgen receptor (Homo sapiens) (UniProt P10275); test: qHTS assay to identify small molecule agonists of the androgen receptor (AR) signaling pathway (AID 743036; active = well fitted activation curve with a large enough effect in the signal ratio in the repeat runs, with a control signal flat, not every such curve was filed as active; the % refers to the signal ratio)
In short: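 HEK293 cells stably carrying a UAS-driven beta-lactamase reporter (GeneBLAzer AR-UAS-bla-GripTite) were plated at 2,000 cells/well, rested 4 h at 37C, then exposed to compounds in DMSO for 16 h. LiveBLAzer B/G FRET substrate was added for 2 h at room temperature; fluorescence read.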

[8] = target: Androgen receptor (Homo sapiens) (UniProt P10275); test: qHTS assay to identify small molecule agonists of the androgen receptor (AR) signaling pathway using the MDA cell line (AID 743040; note: nearly all actives have a fitted effect of over 20% in size)
In short: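 Luciferase read-out, ONE-Glo, 30 min RT. Cells: MDA-kb2 AR-luc, MMTV promoter with AR and GR response elements. Compound exposure 16 h, 37C, 0% CO2, after 5 h pre-incubation. qHTS agonist mode.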

[9] = qHTS assay to identify small molecule antagonists of the androgen receptor (AR) signaling pathway using the MDA cell line - cell viability counter screen (AID 743041; note: nearly all actives have a fitted effect of over 45% in size)
In short: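 Cytotoxicity counter screen: MDA-kb2 AR-luc cells, compound + R1881, 16 h, 37C, 0% CO2; CellTiter-Fluor added at 15.5 h, fluorescence read after 30 min.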

[10] = target: Androgen receptor (Homo sapiens) (UniProt P10275); test: qHTS assay to identify small molecule antagonists of the androgen receptor (AR) signaling pathway using the MDA cell line (AID 743042; note: nearly all actives have a fitted effect of over 55% in size)
In short: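 MDA-kb2 breast carcinoma cells carrying MMTV-luciferase (AR/GR responsive) were co-treated with compounds and the agonist R1881 for 16 h at 37C. Inhibition read as ONE-Glo luminescence; CellTiter-Fluor fluorescence measured in parallel for cytotoxicity.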

[11] = qHTS assay to identify small molecule antagonists of the thyroid receptor (TR) signaling pathway - cell viability counter screen (AID 743064); note: nearly all actives have a fitted effect of over 50% in size
In short: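 GH3.TRE-Luc rat pituitary cells carrying a TRE-luciferase reporter were treated with compound plus 1 nM T3 (final) for 23.5 h at 37 °C. Viability was then read in the same wells by CellTiter-Fluor fluorescence after a further 30 min.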

[12] = test system: thyroid hormone receptor (rat, GH3 cells); test: qHTS assay to identify small molecule agonists of the thyroid receptor (TR) signaling pathway (AID 743066; calls by dose curve)
[13] = qHTS assay to identify small molecule antagonists of the estrogen receptor alpha (ER-alpha) signaling pathway - cell viability counter screen (AID 743074; calls by dose curve;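 note: HEK293 cells carrying ER-alpha-UAS-bla reporter stimulated with 17beta-estradiol; nearly all actives have a fitted effect of over 45% in size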; note: potency is the fitted concentration of half-maximal effect)
[14] = qHTS assay to identify small molecule antagonists of the estrogen receptor alpha (ER-alpha) signaling pathway using the BG1 cell line - cell viability counter screen (AID 743081);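 note: compound given together with 17beta-estradiol as the ER stimulus; series mostly up to about 70 µM; nearly all actives have a fitted effect of over 45% in size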
Aromatase (Homo sapiens) = Aromatase (Homo sapiens) (UniProt P11511); test: qHTS assay to identify aromatase inhibitors (AID 743083); note: series mostly up to about 70 µM; nearly all actives have a fitted effect of over 55% in size
Sequence of Aromatase (Homo sapiens) (P11511 whole entry, looked up): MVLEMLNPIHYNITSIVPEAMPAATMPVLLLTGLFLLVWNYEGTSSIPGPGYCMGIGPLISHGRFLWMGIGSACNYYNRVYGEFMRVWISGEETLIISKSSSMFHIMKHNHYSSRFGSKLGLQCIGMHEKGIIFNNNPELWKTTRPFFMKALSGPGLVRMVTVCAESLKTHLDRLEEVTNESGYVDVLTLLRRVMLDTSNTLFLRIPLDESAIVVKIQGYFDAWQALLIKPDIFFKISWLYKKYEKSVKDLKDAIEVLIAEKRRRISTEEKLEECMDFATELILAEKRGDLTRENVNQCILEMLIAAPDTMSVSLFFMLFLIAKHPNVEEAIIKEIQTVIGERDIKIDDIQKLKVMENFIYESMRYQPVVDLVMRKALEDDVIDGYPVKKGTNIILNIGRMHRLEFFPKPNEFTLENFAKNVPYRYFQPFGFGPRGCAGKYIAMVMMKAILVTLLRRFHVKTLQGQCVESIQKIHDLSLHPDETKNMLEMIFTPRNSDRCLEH

[15] = qHTS assay to identify small molecule antagonists of the thyroid receptor (TR) signaling pathway (AID 743065)
In short: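 GH3.TRE-Luc rat pituitary cells (two TREs driving luciferase) were dosed with compound, then stimulated with 1 nM T3 (final) for 23.5 h at 37 C. ONE-Glo luminescence was the read-out, with CellTiter-Fluor fluorescence as the cytotoxicity counter-screen.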

[16] = target: Estrogen receptor (Homo sapiens) (UniProt P03372); test: qHTS assay to identify small molecule antagonists of the estrogen receptor alpha (ER-alpha) signaling pathway (AID 743069; active = well fitted curve in the direction sought with a large enough effect in the signal ratio in the repeat runs, not every such curve was filed as active; the % refers to the signal ratio)
Sequence of Estrogen receptor (Homo sapiens) (P03372 whole entry, looked up): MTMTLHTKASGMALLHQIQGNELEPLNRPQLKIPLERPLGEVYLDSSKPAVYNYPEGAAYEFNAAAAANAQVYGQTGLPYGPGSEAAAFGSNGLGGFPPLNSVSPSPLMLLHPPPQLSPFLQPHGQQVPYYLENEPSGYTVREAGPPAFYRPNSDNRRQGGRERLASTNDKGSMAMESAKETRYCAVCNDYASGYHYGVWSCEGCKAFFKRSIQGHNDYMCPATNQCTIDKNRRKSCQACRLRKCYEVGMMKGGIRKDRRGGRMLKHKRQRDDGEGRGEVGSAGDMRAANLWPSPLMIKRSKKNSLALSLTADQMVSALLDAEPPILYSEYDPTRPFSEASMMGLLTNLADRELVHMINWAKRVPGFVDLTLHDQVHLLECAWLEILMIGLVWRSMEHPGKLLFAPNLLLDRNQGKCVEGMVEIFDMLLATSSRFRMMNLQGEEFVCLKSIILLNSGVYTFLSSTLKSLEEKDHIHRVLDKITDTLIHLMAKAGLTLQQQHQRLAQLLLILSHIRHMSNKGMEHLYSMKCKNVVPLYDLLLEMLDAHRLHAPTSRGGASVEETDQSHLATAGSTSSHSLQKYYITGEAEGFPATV
In short: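 Beta-lactamase FRET fluorescence is read after 2 hr at room temperature with LiveBLAzer B/G substrate. Before that, ER-alpha-bla HEK293 cells sit 4 hr after plating, then receive compound plus 17beta-estradiol and incubate 18 hr at 37C.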

[17] = target: Estrogen receptor (Homo sapiens) (UniProt P03372); test: qHTS assay to identify small molecule agonists of the estrogen receptor alpha (ER-alpha) signaling pathway (AID 743075; calls by dose curve)
[18] = target: Estrogen receptor (Homo sapiens) (UniProt P03372); test: qHTS assay to identify small molecule agonists of the estrogen receptor alpha (ER-alpha) signaling pathway using the BG1 cell line (AID 743079); note: nearly all actives have a fitted effect of over 20% in size
[19] = qHTS assay to identify small molecule antagonists of the estrogen receptor alpha (ER-alpha) signaling pathway using the BG1 cell line (AID 743080; calls by dose curve; note: series mostly up to about 70 µM; nearly all actives have a fitted effect of over 25% in size)
In short: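 Antagonist mode: compounds in DMSO were pinned onto BG1-Luc-4E2 cells alongside 17beta-estradiol agonist, incubated 21.5 h, and ERE-driven luciferase measured with ONE-Glo. Cytotoxicity was multiplexed using CellTiter-Fluor fluorescence.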

Row | SMILES | outcome [1] | Potency [2] | Potency [3] | Potency [4] | outcome [5] | Potency [6] | outcome [7] | Potency [8] | Potency [9] | outcome [10] | Potency [11] | outcome [12] | Potency [13] | outcome [14] | outcome (Aromatase (Homo sapiens)) | Potency [15] | Potency [16] | Potency [17] | Potency [18] | Potency [19]
1 | Cc1nc2ccc(CN(C)c3ccc(C(=O)N[C@@H](CCC(=O)O)C(=O)O)s3)cc2c(=O)[nH]1 | inactive | 3.8 nM (active) and 7.5 nM (active) | 2.7 nM (active) and 5.3 nM (active) | 2.1 nM (active) and 4.2 nM (active) | inactive | inactive | inactive | inactive | inactive | inactive | inactive | inactive | 190 nM (active) and 239 nM (active) | inactive | inactive | – | – | – | – | –
2 | O=S(=O)(O)c1cc(O)c(O)c(S(=O)(=O)O)c1 | inactive | inactive | inactive | inactive | inactive | inactive | inactive | inactive | inactive | inactive | inactive | inactive | inactive | inactive | inactive | inactive | inactive | inactive | inactive | inactive
3 | CCN[C@H]1C[C@H](C)S(=O)(=O)c2sc(S(N)(=O)=O)cc21 | inactive | inactive | inactive | inactive | inactive | – | – | – | inactive | – | inactive | inactive | inactive | inactive | inactive | inactive | inactive | inactive | inactive | inactive
4 | CC(C(=O)O)c1cccc(Oc2ccccc2)c1 (configuration not stated) | inactive | inactive | inactive | inactive | inactive | – | – | – | inactive | – | inactive | inactive | inactive | inactive | inactive | – | – | – | – | –
